This is a sample that favours compounds with a hit; in the whole collection about 27% have one here.
CYP2C9 act = activators of human CYP2C9. recombinant CYP2C9, luciferin-H conversion, luminescence; active compounds read high; factor 1 = untreated enzyme, 0 = blocked. activation factor at 5 µM. 96,000 tested, 1.4% active. AID 1024;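 active = activation factor of 2 or more for CYP2C9 at a 5 µM dose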;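 also: 0 = sulfaphenazole-blocked wells and 1 = vehicle-only wells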
Target sequence (P11712 whole entry, looked up): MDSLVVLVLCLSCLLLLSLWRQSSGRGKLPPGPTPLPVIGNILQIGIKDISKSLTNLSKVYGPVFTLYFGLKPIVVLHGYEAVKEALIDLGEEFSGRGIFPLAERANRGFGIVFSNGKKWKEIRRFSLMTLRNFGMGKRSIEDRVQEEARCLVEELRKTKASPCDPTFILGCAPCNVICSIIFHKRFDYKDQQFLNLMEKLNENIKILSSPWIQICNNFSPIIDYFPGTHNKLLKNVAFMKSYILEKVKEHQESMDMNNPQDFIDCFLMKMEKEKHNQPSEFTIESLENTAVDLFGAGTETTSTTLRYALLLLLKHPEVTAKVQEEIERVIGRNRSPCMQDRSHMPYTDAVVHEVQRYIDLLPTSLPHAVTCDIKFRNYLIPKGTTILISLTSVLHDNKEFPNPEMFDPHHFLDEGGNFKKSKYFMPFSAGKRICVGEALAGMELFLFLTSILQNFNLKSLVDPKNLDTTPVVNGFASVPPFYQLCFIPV
Cav32 inh = inhibitors of human Cav3.2 T-type calcium channel | 100,000 tested, 4% active | O95180 | Cav3.2-expressing cells, Fluo-4 calcium fluorescence FDSS; active compounds read low | B-score at 10 µM | AID 449739;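 active = single-dose well whose peak fluorescence ratio is a statistical outlier from its plate by either plate-standardised score or position-corrected B-score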
CYP2C19 inhib = blocks human cytochrome P450 2C19 | CYP2C19 Supersomes, luciferin-H EGE luminescence, 30 min | 96,000 tested, 21% active | AID 778 | inhibition, % at 5 µM;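 active = CYP2C19 inhibition above a set limit at 5 µM in the primary screen, cut at about 50% in these data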;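 also: plate controls were negative control wells for no effect and 2.5 mM tranylcypromine positive control for full effect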
CYP2C19 activ = cytochrome P450 2C19 (human) activation | P33261 | recombinant CYP2C19, luciferin-H EGE luminescence; active compounds read high; 0 = fully inhibited enzyme, 1 = untreated enzyme | activation factor at 5 µM | 96,000 tested, under 10 active | AID 1025;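 active = activation factor of at least 2 at 5 µM in the primary screen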;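 also: 0 = wells with 2.5 mM tranylcypromine and 1 = vehicle-only wells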
CYP2C9 inhib = inhibitors of human CYP2C9. P11712. CYP2C9 Supersomes, luciferin-H conversion, luminescence. inhibition, % at 5 µM. 96,000 tested, 20% active;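 active = blocking of liver enzyme CYP2C9 beyond about 50% at 5 µM, limit read from the data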
* = called active by the depositor; · = no result given.

SMILES | CYP2C9 act | Cav32 inh | CYP2C19 inhib | CYP2C19 activ | CYP2C9 inhib
COc1cccc(Nc2nc(-c3sc(NC(=O)c4ccco4)nc3C)cs2)c1 | 0.3 | 0.69 | 47 | 0.5 | 72*
CC(=O)Nc1ccccc1-c1nc2ccc(C(=O)N3CCN(c4cc(C)ccc4C)CC3)cc2[nH]c1=O | 0 | -3.7* | 70* | 0.3 | 99*
N#CC1=C(N)Oc2n[nH]c(-c3ccncc3)c2C1c1ccsc1 (stereo unspecified) | 0.1 | -0.0093 | 46 | 0.5 | 89*
COC(=O)c1ccc(OC(=O)C2CC(=O)N(c3ccc(C)cc3C)C2)cc1 (stereo unspecified) | 1 | 0.32 | 4 | 1 | -5
c1ccc(CCn2nnnc2CN2CCCc3ccccc32)cc1 | 0.3 | -2.1 | 96* | 0 | 67*
COc1cc(NC(=O)CSc2ncccc2C(=O)OC(C)C)cc(OC)c1 | 0.5 | -0.0082 | 70* | 0.3 | 51*
Cc1ccc(S(=O)(=O)NC(=O)c2ccc(Br)o2)c(C)c1 | · | -0.027 | · | · | ·
CCCCCCCCc1nnc(NC(=O)c2ccco2)s1 | 0.6 | -2.3 | 28 | 0.7 | 43
Cc1ccc(C)c(-n2nnnc2SCC(=O)Nc2c(C)n(C)n(-c3ccccc3)c2=O)c1 | 1.6 | -0.031 | -3 | 1 | -63
Cc1ccc(S(=O)(=O)N2CCN(c3nc(C)c4c(c3C#N)CC(C)(C)OC4)CC2)cc1 | 0.2 | -2.2 | 77* | 0.2 | 83*
CCN(CC)C(=O)CC(c1ccc(F)cc1)c1ccco1 (stereo unspecified) | 0.7 | 0.33 | 62* | 0.4 | 31
Cc1ccccc1C(=O)N1CCc2ccccc2C1 | 0.8 | -0.07 | · | · | 16
COC(=O)c1cc(OC)c(OC)cc1NC(=O)CSc1nnc(-c2cccnc2)n1C | · | 0.61 | · | · | ·
COc1cc(OC)cc(C(=O)Nc2cccc(C(C)=O)c2)c1 | 0.2 | 1.1 | 71* | 0.3 | 76*
O=C(Nc1ccccc1C(F)(F)F)c1ccc(CN2CCC(Cc3ccccc3)CC2)cc1 | 0.8 | -7.7* | 7 | 0.9 | 23
COc1ccc(N(CC(=O)NCCSc2ccccn2)S(C)(=O)=O)cc1Cl | 0.4 | 1.8 | 55* | 0.5 | 60*
CCOc1ccc(CCNC(=O)C2CCCN(S(=O)(=O)c3c(C)n[nH]c3C)C2)cc1OCC (stereo unspecified) | 0.6 | 0.61 | 29 | 0.7 | 40
CCOC(=O)CN1C(=O)COc2ccc(Cl)cc21 | 1 | 1.1 | 6 | 0.9 | 1
COC(=O)C1=C[C@@H](C(=O)OC)[C@@H]2C3=C(C(=O)C2(C)C)[C@H](c2ccccc2)[C@@H]2C(=O)N(C)C(=O)[C@@H]2[C@@H]3C1 | · | 1.2 | · | · | ·
Cc1nn(-c2ccccc2)c2c1P(=O)(O)/C(=C1\N(C)c3ccccc3C1(C)C)C=N2 | 1 | 0.0095 | 3 | 1 | 3
CC(=O)c1cccc(NC(=O)c2ccco2)c1 | 0.9 | 0.26 | 11 | 0.9 | 7
COc1cc(-n2ccnc2SC)c(Cl)cc1Cl | 1 | -1.4 | 54* | 0.5 | 4
Cc1cc(S(=O)(=O)NCc2ccco2)c(C)s1 | 1.1 | -2 | 21 | 0.8 | -11
Cc1cc(C)n(-c2nnc(C)c(=O)[nH]2)n1 | 1.2 | -0.024 | -14 | 1.1 | -20
COc1ccccc1NC(=O)N(Cc1ccco1)Cc1cc2cc(C)cc(C)c2[nH]c1=O | 0.4 | -5.1* | 60* | 0.4 | 62*
SMILES | CYP2C9 act | Cav32 inh | CYP2C19 inhib | CYP2C19 activ | CYP2C9 inhib
CSCCC(NC(N)=O)C(=O)NCc1ccccc1Cl (stereo unspecified) | 1.3 | -0.008 | 4 | 1 | -33
COc1ccccc1N(C)S(=O)(=O)c1ccc(C(=O)NCC(C)C)cc1 | 0.2 | 0.085 | 52* | 0.5 | 83*
COCCn1c(C)cc(C(=O)CSc2nnc(C)s2)c1C | 0.8 | 0.79 | 27 | 0.7 | 17
Cc1ccc(N(C(C)C(=O)Nc2ccc(S(=O)(=O)N3CCOCC3)cc2)S(C)(=O)=O)cc1C (stereo unspecified) | 0.1 | -2.6 | 36 | 0.6 | 89*
COc1ccc(C(=S)Nc2ccc(C)cc2)cc1 | 0.9 | · | 32 | 0.7 | 14
Cn1c(=O)c(C(=O)CCl)c(N)n(CC2CC2)c1=O | · | 0.4 | · | · | ·
O=C1CSC(c2ccccc2F)N1c1cc(Cl)ccc1O (stereo unspecified) | 1.3 | -3.7* | 84* | 0.2 | -34
CC1(C)CC2CC(C)(CN2S(=O)(=O)c2ccc(N)cc2)C1 (stereo unspecified) | 0.9 | -1.1 | 74* | 0.3 | 9
CCOc1ccc(N(CC(=O)Nc2ccc(OC)cc2)S(C)(=O)=O)cc1 | 0.8 | 0.69 | 11 | 0.9 | 20
O=C(Nc1ncc2c(n1)CC(c1ccccc1)CC2=O)c1ccco1 (stereo unspecified) | · | 0.019 | · | · | ·
O=C(CCc1c[nH]c2ccccc12)NCc1ccc2c(c1)OCO2 | 0.8 | -1 | 92* | 0.1 | 19
O=S(=O)(c1ccccc1)N1CCN(c2ncnc3sc(-c4ccccc4)cc23)CC1 | 0.1 | -2.9 | 82* | 0.2 | 93*
O=C(/C=C/c1ccc2c(c1)OCO2)Nc1nc(-c2ccccc2)cs1 | 0.3 | -2.2 | 59* | 0.4 | 74*
COc1ccc(CCNc2oc(-c3ccc(C)cc3)nc2C#N)cc1OC | 0.5 | -1.1 | -12 | 1.1 | 50*
CCc1c(O)nc(SCC(=O)Nc2ccccc2C)[nH]c1=O | 1 | 0.91 | -19 | 1.2 | 1
CC(C)CCn1c(SCCc2ccccc2)nc2c1c(=O)[nH]c(=O)n2C | 0.1 | · | 50* | 0.5 | 93*
Cc1ccc(NC(=O)NC2=N/C(=C(/C#N)C(=O)N3CCCC3)c3ccccc32)cc1 | 0 | -2.2 | 89* | 0.1 | 98*
COC(=O)C1=C(C)NC(C)=C(C(=O)OC)C1c1ccc(NC(C)=O)cc1 | 0.5 | 0.8 | 33 | 0.7 | 52*
CCOC(=O)c1c(C)c(C(=O)N2CCN(c3cccc(Cl)c3)CC2)c(C)n1C | 0.3 | -0.62 | 67* | 0.3 | 74*
CC(=O)N(Cc1cc2cc(C)c(C)cc2n2nnnc12)CC1COCCO1 (stereo unspecified) | 1 | 0.39 | 25 | 0.8 | 4
COc1ccc(-c2[nH]ncc2/C=C(\C#N)C(=O)NC2CC2)cc1 | 0.5 | -2.2 | 54* | 0.5 | 52*
CCCOc1ccc(N2C(=O)CC(N3CCN(c4ccccc4F)CC3)C2=O)cc1 (stereo unspecified) | 0.9 | -0.082 | -3 | 1 | 11
CN(CC(=O)NC1CCCCCC1)S(=O)(=O)c1ccccc1 | 0.8 | 0.04 | 45 | 0.6 | 21
O=C(COc1cccc2ccccc12)NNC(=O)c1cccs1 | 2.9* | · | 34 | 0.7 | -194
c1ccc2[nH]c(SCCN3CCOCC3)nc2c1 | 1 | 0.088 | 59* | 0.4 | 3
SMILES | CYP2C9 act | Cav32 inh | CYP2C19 inhib | CYP2C19 activ | CYP2C9 inhib
COc1ccc(C2C(C(=O)N3CCN(c4ccccc4)CC3)c3ccccc3C(=O)N2C)cc1OC (stereo unspecified) | 0.3 | 0.46 | 35 | 0.7 | 73*
CN(C)S(=O)(=O)Oc1ccccc1C(=O)Nc1cccc(C(F)(F)F)c1 | 0.9 | -2.5 | 86* | 0.1 | 8
CSc1nsc(SC)c1NC(=O)OCc1ccccc1 | 0.7 | -3.8 | 89* | 0.1 | 28
CCCCN(CCCNC(=O)c1ccc2nc(N3CCOCC3)sc2c1)Cc1ccccc1 | 1 | 0.84 | 8 | 0.9 | 0
COc1ccccc1NC(=O)NC1(C(=O)N2CCCCCC2)CCCCC1 | · | -0.95 | · | · | ·
CC(C)CCOC(=O)/C(=C/c1ccco1)NC(=O)/C=C/c1ccccc1 | 0.5 | -5.8* | 23 | 0.8 | 46
CCOC(=O)N1CCC(NC(=O)c2cccc3c2C(=O)N(CCOC)C3)CC1 | 0.1 | 0.22 | 34 | 0.7 | 88*
CCOc1cc(S(=O)(=O)N2CCN(CC)CC2)ccc1Cl | 2.3* | 0.014 | 65* | 0.4 | -134

Screens: PubChem BioAssay, several laboratories
